Screening results deposited in PubChem by Broad Institute.
Shown is part of a subset that was picked to be rich in hits.
NOMO-1 viab – STK33 inhibitor candidate reducing NOMO-1 cell viability; NOMO-1 AML viability, CellTiter-Glo luminescence, 72 h; inhibition, % (concentration not given with the values); 7.5% of 37,000 active; AID 2330; in the data active means inhibition above about 80%
STK33 kin inh – human STK33 kinase inhibition | ADP-Glo luminescence, MBP substrate | 0.44% of 27,000 active | Q9BYT3 | inhibition, % at 12.5 µM; in the data active means inhibition above about 20%
Target sequence (Q9BYT3 whole entry, looked up): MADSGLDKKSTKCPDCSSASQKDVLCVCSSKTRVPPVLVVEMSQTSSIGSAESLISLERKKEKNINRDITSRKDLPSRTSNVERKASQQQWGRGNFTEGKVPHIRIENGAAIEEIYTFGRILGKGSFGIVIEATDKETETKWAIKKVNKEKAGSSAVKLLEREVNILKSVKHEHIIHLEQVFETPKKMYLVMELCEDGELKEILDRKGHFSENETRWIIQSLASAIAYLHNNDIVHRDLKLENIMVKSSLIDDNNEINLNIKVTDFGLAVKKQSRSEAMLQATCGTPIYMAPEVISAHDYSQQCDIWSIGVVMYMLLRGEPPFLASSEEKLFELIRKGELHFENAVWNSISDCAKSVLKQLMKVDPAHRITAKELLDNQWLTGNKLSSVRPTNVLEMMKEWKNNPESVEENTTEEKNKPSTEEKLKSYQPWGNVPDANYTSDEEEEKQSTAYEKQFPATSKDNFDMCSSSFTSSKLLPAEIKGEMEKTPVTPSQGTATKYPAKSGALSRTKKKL
PD-1 reversal – activators reversing PD-1 mediated T-cell inhibition; primary human CD4 T cells, PD-L1 beads, CellTiter-Glo 96 h; activation, % (concentration not given with the values); 29,000 tested, under 10 active; AID 2316; call rule not given here;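 further: 0% = median vehicle wells and 100% = positive control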
An asterisk follows results filed as active.

How did COc1ccc2c(c1)CCC(=O)C2 do in these assays?
NOMO-1 viab: 3; PD-1 reversal: 0

How did O=C(OCc1cccc(C(=O)c2ccccc2)c1)c1ccc(NC(=O)c2ccco2)cc1 do in these assays?
NOMO-1 viab: 27; STK33 kin inh: -2

Results for Cc1ccc(S(=O)(=O)N(C)C[C@@H]2Oc3ccc(NC(=O)CCC(F)(F)F)cc3CC(=O)N([C@H](C)CO)C[C@H]2C)cc1 ?
NOMO-1 viab: -11

How did Cc1noc(C)c1S(=O)(=O)Nc1ccc2c(c1)CC(=O)N([C@H](C)CO)C[C@@H](C)[C@@H](CN(C)Cc1ccc(C(=O)Nc3ccccc3N)cc1)O2 do in these assays?
NOMO-1 viab: 100*; PD-1 reversal: -1

How did N/C(=N/C(=S)Nc1ccccc1)N1CCOCC1 do in these assays?
NOMO-1 viab: 8; PD-1 reversal: 2

Results for COc1cc(C2OCC3C(c4cc(OC)c(OC)c(OC)c4)OCC23)cc(OC)c1OC (centres undefined) ?
NOMO-1 viab: -7; STK33 kin inh: -2; PD-1 reversal: -3

What do the screens show for `C[C@@H]1CCCCO[C@H](CN(C)Cc2ccc(C(F)(F)F)cc2)[C@@H](C)CN([C@H](C)CO)C(=O)c2cc(NS(=O)(=O)c3cccs3)ccc2O1`?
NOMO-1 viab: 77; STK33 kin inh: -3

Results for CC(=O)c1ccc(NC(=O)CSc2nnc(N)s2)cc1 ?
NOMO-1 viab: 15; STK33 kin inh: -2; PD-1 reversal: -5

What do the screens show for `C[C@H]1CN([C@@H](C)CO)C(=O)c2cc(NC(=O)C3CCCCC3)ccc2O[C@@H]1CN(C)Cc1ccc(-c2ccccc2)cc1`?
NOMO-1 viab: 100*; PD-1 reversal: -4

Results for Cc1noc(C)c1NC(=O)Nc1ccc2c(c1)CC(=O)N([C@H](C)CO)C[C@@H](C)[C@@H](CN(C)Cc1ccc(Oc3ccccc3)cc1)O2 ?
NOMO-1 viab: 32; STK33 kin inh: 0; PD-1 reversal: -1

What do the screens show for `Cc1cccc(OCC(=O)Nc2cc(-c3nc4cc(Cl)ccc4o3)ccc2C)c1`?
NOMO-1 viab: 103*; STK33 kin inh: 0; PD-1 reversal: -11

How did Cc1nonc1OCCNc1cc(N2CCCC2)ccc1[N+](=O)[O-] do in these assays?
NOMO-1 viab: -12; STK33 kin inh: 6; PD-1 reversal: -1

What do the screens show for `Cn1c(/C(C#N)=C(/O)c2ccc(F)cc2)nc2ccccc21`?
NOMO-1 viab: 29; PD-1 reversal: -3

Results for O=C(COc1ccc(Cl)cc1Cl)Nc1ccc(Br)cc1C(=O)O ?
NOMO-1 viab: -17; STK33 kin inh: 0; PD-1 reversal: 2

How did C[C@@H]1CN([C@@H](C)CO)C(=O)c2cc(NC(=O)Nc3ccc(F)cc3)ccc2O[C@@H]1CN(C)Cc1ccc(C(F)(F)F)cc1 do in these assays?
NOMO-1 viab: 105*; STK33 kin inh: -1; PD-1 reversal: -1

What do the screens show for `C[C@H](CO)N1C[C@H](C)[C@H](CN(C)S(=O)(=O)c2ccc(Cl)cc2)Oc2c(NC(=O)CCCCCC(=O)Nc3ccccc3N)cccc2C1=O`?
NOMO-1 viab: 119*; PD-1 reversal: 0

What do the screens show for `CC1(C)CC(=O)C=C(SCC(=O)Nc2cc(C(F)(F)F)cc(C(F)(F)F)c2)S1`?
NOMO-1 viab: 103*; PD-1 reversal: -2

How did COc1ccc(CN(C)C[C@H]2Oc3c(NC(=O)c4ccc(-c5nccs5)cc4)cccc3C(=O)N([C@H](C)CO)C[C@@H]2C)cc1 do in these assays?
NOMO-1 viab: 47

Results for CC[C@H](CO)Nc1nc(NCc2ccccc2)c2ncn(C(C)C)c2n1 ?
NOMO-1 viab: inconclusive; STK33 kin inh: 17; PD-1 reversal: 4

Results for COc1ccc(N2C(=O)Cc3ccc(OC)cc3C2=O)cc1 ?
NOMO-1 viab: 120*; STK33 kin inh: 0; PD-1 reversal: 4

How did C[C@@H]1CN([C@H](C)CO)C(=O)c2cccc(NC(=O)C3CCCCC3)c2O[C@@H]1CN(C)Cc1ccc(Oc2ccccc2)cc1 do in these assays?
NOMO-1 viab: 25; PD-1 reversal: -2

Results for CC(C)(C)NS(=O)(=O)c1ccc(OCC(=O)Nc2ccc(F)c(Cl)c2)cc1 ?
NOMO-1 viab: -7; STK33 kin inh: -3; PD-1 reversal: 0

Results for CCOC(=O)C1=C(C)NC(=S)NC1c1ccc(-c2ccccc2Cl)o1 (centres undefined) ?
NOMO-1 viab: 36; PD-1 reversal: -3

What do the screens show for `CCOC(=O)c1c(CNC(C)C)oc2ccc(OC)cc12`?
NOMO-1 viab: 12; PD-1 reversal: 0

What do the screens show for `COc1cc(/C=C/C(=O)OC2CC3CCC2(C)C3(C)C)ccc1O` (centres undefined)?
NOMO-1 viab: 104*; STK33 kin inh: 1; PD-1 reversal: -2

Results for O=C(O)c1ccc(C(Nc2ccccn2)c2cc(Cl)c3cccnc3c2O)cc1 (centres undefined) ?
STK33 kin inh: -3

How did CCOC(=O)c1cnc(S/C=C/C(=O)c2ccc(Cl)cc2)nc1N do in these assays?
NOMO-1 viab: 117*; PD-1 reversal: -3

What do the screens show for `CC1=CC(C)C2(COC(=O)NC3CCCCC3)COC3(CCCC3)C1C2C` (centres undefined)?
NOMO-1 viab: 113*; PD-1 reversal: 1

What do the screens show for `Cc1csc(Nc2ccc(F)c(Cl)c2)[n+]1C(C)C`?
NOMO-1 viab: 31; STK33 kin inh: -2; PD-1 reversal: 2

How did COc1ccc(OC)c(NC(=O)CC2Sc3ccccc3NC2=O)c1 (centres undefined) do in these assays?
NOMO-1 viab: 3; STK33 kin inh: -2; PD-1 reversal: -1

What do the screens show for `C[C@@H]1CN([C@H](C)CO)C(=O)c2cc(NC(=O)Nc3ccccc3)ccc2O[C@@H]1CN(C)Cc1ccc(C(=O)Nc2ccccc2N)cc1`?
NOMO-1 viab: 109*; PD-1 reversal: -3

Results for C[C@@H]1CN([C@H](C)CO)C(=O)c2cccc(NC(=O)C3CCCCC3)c2O[C@@H]1CN(C)Cc1ccc(C(=O)O)cc1 ?
NOMO-1 viab: -21; PD-1 reversal: 0

How did C[C@H]1CN([C@@H](C)CO)C(=O)c2cc(NC(=O)C3CC3)ccc2O[C@H]1CN(C)Cc1ccc(C(=O)Nc2ccccc2N)cc1 do in these assays?
NOMO-1 viab: 106*; PD-1 reversal: 0

What do the screens show for `Cc1cccc(-n2ncc3ccccc3c2=O)c1`?
NOMO-1 viab: 0; PD-1 reversal: -1

What do the screens show for `Cc1ccc(CCN=c2c([N+](=O)[O-])nn(-c3ccc4c(c3)OCCO4)n2O)cc1`?
NOMO-1 viab: 46; STK33 kin inh: 0; PD-1 reversal: -1

How did CSC(N)=Nc1c(Cl)cccc1Cl do in these assays?
NOMO-1 viab: 21; PD-1 reversal: 0

How did C[C@@H]1CN([C@H](C)CO)C(=O)c2cc(NS(=O)(=O)c3ccc(F)cc3)ccc2O[C@@H]1CN(C)Cc1ccccc1 do in these assays?
NOMO-1 viab: -11; PD-1 reversal: 0
